This passage reports outcome and AC50 results from PubChem BioAssay (EPA / NIEHS).

Several values for one entry are separate records, joined by “and”; a condition that tells them apart may be missing. Identical values can stand only once. Records with an inconclusive call do not appear. Activity calls are given as the source filed them. Rule for the calls, unless noted: active = hit-call score of the fitted dose curve at least 0.9, where 1 is the maximum; inactive = score below 0.9.

Test [1] can be described thus: ACEA_ER_80hr: ACEA Biosciences xCELLigence Real-Time Cell Analysis on Estrogen Receptor Agonism for Proliferation (AID 2282667; active = hit-call score of the fitted dose curve at least 0.9, where 1 is the maximum). As to conditions: T47D proliferation, impedance (xCELLigence), 80 h. An outline of the steps: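 Impedance readout (RT-CES) of T47D proliferation at 80 h post-dose; gain of signal vs DMSO baseline. Compounds: 8 conc, 1:4 serial, top 100 uM final, ≤0.5% DMSO; biological duplicate.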

Test [2] in a line: ATG_CRE_CIS: Attagene CIS-FACTORIAL HepG2 Assay for human cAMP Responsive Element (CRE) binding protein 3 (AID 2282926). As to conditions: HepG2 CRE cis-reporter, Attagene multiplexed mRNA; actives raise or lower the signal. An outline of the steps:
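Readout: fluorescently labelled reporter transcripts resolved by capillary electrophoresis after RT-PCR, taken 24 h post-dosing in transfected HepG2. Endogenous transcription factor activity drives each cis-element reporter; gain or loss of signal fitted relative to DMSO control.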

Test [3] has as its target CCAAT/enhancer-binding protein beta (Homo sapiens) (UniProt P17676). Put plainly: ATG_C_EBP_CIS: Attagene CIS-FACTORIAL HepG2 Assay for human CCAAT/Enhancer Binding Protein (C/EBP) beta (AID 2282927). As to conditions: HepG2 Attagene cis-factorial transcription factor reporter; actives raise or lower the signal. Summed up:
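RT-PCR/capillary electrophoresis fluorescence of reporter mRNA, 24 h post-dose, in HepG2 cells carrying transfected cis-promoter reporter units. Bidirectional curve fitting against DMSO baseline captures gain or loss of signal.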

Test [4] is described as follows: ATG_CMV_CIS: Attagene CIS-FACTORIAL HepG2 Assay for human CMV (Internal Marker) (AID 2282928).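 Note: endpoint acts as a background internal control marker rather than a target.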 As to conditions: HepG2 CMV promoter reporter, transcription factor profiling; actives raise or lower the signal. Summed up:
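24 h chemical treatment, HepG2 with transient multi-reporter transfection; RNA → oligo(dT) RT → PCR → 6-FAM extension → HpaI digest → CE fluorescence. Bidirectional fit, DMSO negative control.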

Test [5] in a line: ATG_DR4_LXR_CIS: Attagene CIS-FACTORIAL HepG2 Assay for human Liver X Receptor (LXR), DR4 submotif (AID 2282929). As to conditions: HepG2 Attagene DR4 cis-reporter, mRNA transcription; actives raise or lower the signal. An outline of the steps:
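Cells were transfected with multiple reporter transcription units, exposed to chemicals for 24 hours, then lysed for RNA. Reporter mRNA induction was measured by RT-PCR with capillary electrophoresis detection and fitted in both directions relative to DMSO.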

The target of test [6] is Aryl hydrocarbon receptor (Homo sapiens) (UniProt P35869). Put plainly: ATG_Ahr_CIS: Attagene CIS-FACTORIAL HepG2 Assay for human Aryl Hydrocarbon Receptor (Ahr) (AID 2282930). The conditions noted are these: HepG2 AhR cis-factorial reporter transcription; actives raise or lower the signal. Summed up: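 HepG2 cells transiently transfected with cis-element-driven multiplexed reporter transcription units; endogenous transcription factor activity measured as reporter mRNA 24 h after dosing. RT-PCR, 6-FAM labelling, HpaI digestion, capillary electrophoresis; bidirectional fitting versus DMSO baseline.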
Sequence of Aryl hydrocarbon receptor (Homo sapiens) (P35869 whole entry, looked up): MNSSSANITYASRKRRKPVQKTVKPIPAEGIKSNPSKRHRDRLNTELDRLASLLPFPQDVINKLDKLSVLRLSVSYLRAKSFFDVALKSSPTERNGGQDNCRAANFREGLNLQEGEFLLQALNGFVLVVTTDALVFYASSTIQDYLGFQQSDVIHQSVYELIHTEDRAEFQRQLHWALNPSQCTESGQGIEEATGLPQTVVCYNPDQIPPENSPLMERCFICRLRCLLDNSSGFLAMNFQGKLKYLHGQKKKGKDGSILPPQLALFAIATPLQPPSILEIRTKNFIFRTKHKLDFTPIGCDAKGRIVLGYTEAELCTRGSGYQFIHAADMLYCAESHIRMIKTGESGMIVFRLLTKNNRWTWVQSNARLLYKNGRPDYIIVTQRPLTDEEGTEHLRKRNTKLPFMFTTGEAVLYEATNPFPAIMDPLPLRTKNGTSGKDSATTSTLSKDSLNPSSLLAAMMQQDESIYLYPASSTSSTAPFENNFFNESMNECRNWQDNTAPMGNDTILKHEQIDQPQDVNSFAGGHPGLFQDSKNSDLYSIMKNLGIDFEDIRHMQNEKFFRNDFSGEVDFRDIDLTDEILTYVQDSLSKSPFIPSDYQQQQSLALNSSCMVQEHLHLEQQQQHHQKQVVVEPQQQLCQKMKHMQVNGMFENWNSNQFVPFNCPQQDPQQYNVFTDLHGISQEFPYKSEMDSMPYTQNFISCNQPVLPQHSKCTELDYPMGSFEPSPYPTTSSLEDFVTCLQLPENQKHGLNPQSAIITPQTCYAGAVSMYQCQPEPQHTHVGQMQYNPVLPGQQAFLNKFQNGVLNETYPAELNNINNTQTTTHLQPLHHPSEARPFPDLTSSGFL

Test [7] is described as follows: ATG_AP_1_CIS: Attagene CIS-FACTORIAL HepG2 Assay for human Activator Protein 1 (AP-1) (AID 2282931). The conditions noted are these: HepG2 Attagene cis-factorial AP-1 reporter mRNA; actives raise or lower the signal. Summed up: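 Endogenous transcription-factor activity in human HepG2 liver cells is read through a cis-promoter reporter transcript, sampled 24 h after dosing. Detection uses RT-PCR with capillary electrophoresis; values come from bidirectional fitting relative to DMSO.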

A short description of test [8]: ATG_AP_2_CIS: Attagene CIS-FACTORIAL HepG2 Assay for human Activator Protein 2 (AP-2) (AID 2282932). As to conditions: HepG2 AP-2 cis-reporter, Attagene transcription factor profiling; actives raise or lower the signal. Summed up:
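Cells (HepG2) transfected with promoter-driven reporter constructs, treated 24 h. Total RNA reverse-transcribed, reporter cDNA PCR-amplified, FAM-labelled by primer extension, digested, resolved by capillary electrophoresis. Activity fitted both directions versus DMSO.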

Test [9] in a line: ATG_BRE_CIS: Attagene CIS-FACTORIAL HepG2 Assay for human Bone Morphogenetic Protein (BMP) Response Element (BRE) (AID 2282933). As to conditions: HepG2 BMP response element reporter, Attagene transcription factor profiling; actives raise or lower the signal. Summed up:
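Fluorescence-labelled reporter cDNA fragments, separated by capillary electrophoresis, gave the signal for this component of a 52-readout multiplex. HepG2 cells were transfected, exposed to chemicals for 24 h, and compared with DMSO using bidirectional fitting.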

Test [10] has as its target Retinoic acid receptor alpha (Homo sapiens) (UniProt P10276). Put plainly: ATG_DR5_RAR_CIS: Attagene CIS-FACTORIAL HepG2 Assay for human Retinoic Acid Receptor Alpha (RARE), DR5 submotif (AID 2282934). As to conditions: HepG2 Attagene cis-factorial RARE DR5 reporter, mRNA; actives raise or lower the signal. Summed up: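 HepG2 cells transiently transfected with multiplexed reporter units under cis (DR5 RARE) promoters, so endogenous transcription factor activity is measured. After 24 h compound exposure, reporter mRNA is quantified by RT-PCR with fluorescent labelling and capillary electrophoresis; bidirectional fitting versus DMSO.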

Sequence of Retinoic acid receptor alpha (Homo sapiens) (P10276 whole entry, looked up): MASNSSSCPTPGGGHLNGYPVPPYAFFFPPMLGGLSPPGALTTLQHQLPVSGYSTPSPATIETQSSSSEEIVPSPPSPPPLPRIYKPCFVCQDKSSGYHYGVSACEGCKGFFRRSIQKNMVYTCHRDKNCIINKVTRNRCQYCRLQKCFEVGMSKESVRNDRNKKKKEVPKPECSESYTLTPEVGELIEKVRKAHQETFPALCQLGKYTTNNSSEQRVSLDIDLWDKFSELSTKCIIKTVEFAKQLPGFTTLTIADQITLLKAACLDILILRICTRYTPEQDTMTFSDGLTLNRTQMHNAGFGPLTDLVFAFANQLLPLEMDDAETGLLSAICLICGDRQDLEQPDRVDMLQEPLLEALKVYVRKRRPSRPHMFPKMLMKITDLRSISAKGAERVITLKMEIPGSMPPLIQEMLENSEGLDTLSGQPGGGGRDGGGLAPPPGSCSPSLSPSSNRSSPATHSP
Sequence of CCAAT/enhancer-binding protein beta (Homo sapiens) (P17676 whole entry, looked up): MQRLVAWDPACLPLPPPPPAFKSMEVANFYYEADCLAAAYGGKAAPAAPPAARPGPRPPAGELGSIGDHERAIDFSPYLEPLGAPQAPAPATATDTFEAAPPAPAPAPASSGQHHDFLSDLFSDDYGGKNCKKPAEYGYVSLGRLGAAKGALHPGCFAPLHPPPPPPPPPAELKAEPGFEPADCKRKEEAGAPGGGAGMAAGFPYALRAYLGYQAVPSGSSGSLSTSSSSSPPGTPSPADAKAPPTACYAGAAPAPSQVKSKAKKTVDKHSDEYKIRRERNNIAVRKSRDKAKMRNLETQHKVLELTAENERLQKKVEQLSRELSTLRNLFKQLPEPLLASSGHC

As to `O=C(O)C=C(C(F)(F)F)C(F)(F)F`, the compound was called inactive in test [1], in test [2], in [3], in [4], in test [5] and in [6]. Moreover, the call in test [7], in [8], in test [9] and in [10] was inactive.

Regarding `O[Si](c1ccccc1)(c1ccccc1)c1ccccc1`, the result in test [1], in test [2], in [3], in [4], in test [6] and in test [8] was inactive. The compound was called inactive in test [10]. In addition, the AC50 in test [5] is 9.89 µM (active); in test [7] it was 100 µM (active); in test [9], 32.3 µM (active).

In the case of `Nc1ccc([N+](=O)[O-])cc1O`, the outcome in [1], in test [2], in test [3], in test [4], in test [5] and in [7] was inactive. Also, the outcome in test [8], in [9] and in test [10] was inactive. Besides, the AC50 in test [6] was 25.5 µM (active).

On to `Oc1ccc(Nc2ccccc2)cc1`, for which the outcome in test [1], in [2], in test [3], in [5], in [6] and in test [7] was inactive. Besides, the compound was classed as inactive in test [8], in test [9] and in [10]. Moreover, the AC50 in test [4] was 41.8 µM (active).

As to `CCCCCCCCC(F)(F)C(F)(F)C(F)(F)C(F)(F)C(F)(F)C(F)(F)F`, the outcome in [1], in [2], in test [3], in test [4], in test [5] and in [6] was inactive. The compound was called inactive in [8], in test [9] and in test [10].

With `CCCCOCCOCCOC(=O)CCCCC(=O)OCCOCCOCCCC`, the outcome in [1], in test [2], in test [3], in test [4], in test [5] and in [6] was inactive. The outcome in test [8], in test [9] and in test [10] was inactive.

Take `O=C(O)C(F)(F)C(F)(F)C(F)(F)F`: the compound was called inactive in test [1], in [2], in test [3], in [4], in test [5] and in test [6]. The call in [8], in [9] and in test [10] was inactive.

Take `OCC(F)(F)C(F)(F)C(F)(F)C(F)(F)C(F)(F)C(F)F`: the outcome in test [1], in test [2], in test [3], in test [4], in test [5] and in test [6] was inactive. Besides, the call in test [7], in [8], in test [9] and in [10] was inactive.

For the compound `CN(C)Cc1ccccc1O`, the AC50 in [1] is 4.58 µM (active). The compound was classed as inactive in [2], in [3], in test [4], in test [5], in [6] and in [8]. Further, the call in test [9] and in [10] was inactive.

Regarding `CC(C)c1ccccc1N`, the call in test [1], in test [2], in test [3], in [4], in test [5] and in test [6] was inactive. The compound was called inactive in test [7], in test [8], in test [9] and in [10].

Regarding `O=S(=O)(O)c1ccc2ccccc2c1`, the outcome in test [1], in test [2], in test [3], in [4], in test [5] and in [8] was inactive. Moreover, the compound was classed as inactive in test [9]. Also, the AC50 in test [6] was 42.7 µM (active) and 40.3 µM (active).

Consider `O=C(O)C(F)(F)C(F)(F)C(F)F`, for which the outcome in [1], in test [2], in [3], in [4], in test [5] and in test [6] was inactive. Besides, the call in [7], in test [8], in test [9] and in test [10] was inactive.

`C=C(C)C(=O)OCC(F)(F)C(F)(F)C(F)(F)C(F)(F)C(F)(F)C(F)(F)C(F)(F)F`: the result in [1], in [2], in test [3], in [4], in [5] and in test [6] was inactive. The outcome in test [7], in [8], in test [9] and in test [10] was inactive.

Consider `O=C(O)C(F)(F)C(F)(F)F`, for which the call in test [1], in test [2], in test [3], in test [4], in test [5] and in [6] was inactive. The compound was classed as inactive in test [7], in [8], in test [9] and in [10].

For the compound `FC(F)(F)C(F)(F)C(F)(F)N(C(F)(F)C(F)(F)C(F)(F)F)C(F)(F)C(F)(F)C(F)(F)F`, the result in [1], in test [2], in test [3], in [4], in test [5] and in test [6] was inactive. The result in test [7], in [8], in [9] and in test [10] was inactive.

`FC(F)(F)C(F)(F)C(F)(F)C(F)(F)C(F)(F)C(F)(F)CCS`: the call in test [1], in test [2], in [3], in [4], in test [5] and in test [6] was inactive. Moreover, the result in [7], in test [8], in test [9] and in [10] was inactive.

For `[Co]`, the result in [1], in [2], in test [3], in test [4], in test [5] and in test [6] was inactive. Also, the result in test [7], in [8], in [9] and in test [10] was inactive.

Broadly, the AC50 is the midpoint of the concentration-response curve, whichever way the signal moves.
